High-throughput results: PubChem, National Center for Advancing Translational Sciences (NCATS)
Shown are actives, neighbours in structure and some others; about 9.4% of the full set was active somewhere.
SMN2 splice up: qHTS Assay for Enhancers of SMN2 Splice Variant Expression. Potency, µM (highest dose often 46.1 µM), for the others: at the top dose activity change, positive = activation, hits mostly activators. AID 1458, 2008. 210,000 tested, 2.8% active. HEK293 SMN2-luciferase splicing reporter, luminescence, 30-36 h; note: % of control where 0% means no effect; nearly all actives have a fitted effect of over 55% in size
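HEK293 cells carry an SMN2 minigene-luciferase reporter in which exon 7 inclusion puts luciferase in frame. Cells were seeded at 2000 cells/well, attached for 10-12 hours, then exposed to compounds for 30-36 hours at 37C before ONE-Glo luminescence.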
Rab9 promoter act: qHTS Assay for Rab9 Promoter Activators; Potency, µM (series often up to 9.22 µM), for the others: top-dose activation, negative = inhibition, hits mostly activators; Huh7 Rab9 promoter-luciferase reporter, luminescence, 24 h; AID 485297, 2010; 320,000 tested, 2.8% active; note: % of control where 0% means no effect; nearly all actives have a fitted effect of over 60% in size
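Using Huh7 cells stably transfected with Rab9 promoter–luciferase, compounds were incubated 24 h at 37 °C, 5% CO2; luciferase luminescence was read 10 min after reagent addition.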
ELG1 repair inh: qHTS screen for small molecules that inhibit ELG1-dependent DNA repair in human embryonic kidney (HEK293T) cells expressing luciferase-tagged ELG1; HEK293T ELG1-luciferase reporter, luminescence, 16 h; DNA damage induced by 5-fluorouridine; Potency, µM (highest dose often 46.1 µM), without a hit: top-dose activity change, negative = inhibition, hits mostly inhibitors; 330,000 tested, 2.3% active; AID 504467, 2011; note: % is set by controls: 0 for no effect and ±100 for the full control effect; nearly all actives have a fitted effect of over 55% in size
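Quantitative HTS, concentration-response format. 2,000 cells/well co-treated with 5-fluorouridine and compound, 16 hr in 5% CO2 at 37 °C; ONE-Glo luminescence read after 30 min.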
ELG1 genotox: qHTS screen for small molecules that induce genotoxicity in human embryonic kidney (HEK293T) cells expressing luciferase-tagged ELG1; HEK293T ELG1-luciferase reporter, luminescence, 16 h; Potency, µM (top dose mostly 46 µM), inactives show top-dose activity change, positive = activation, actives largely listed as activators; 330,000 tested, 1.3% active; AID 504466, 2011; note: % of control where 0% means no effect; nearly all actives have a fitted effect of over 60% in size
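Quantitative HTS format in 1536-well plates. HEK293T ELG1-luciferase reporter cells receive test compound and are incubated 16 hr at 37 °C, 5% CO2; ONE-Glo added, 30 min room temperature, then luminescence read.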
FLuc modulator: qHTS profiling assay for firefly luciferase inhibitor/activator using purifed enzyme and Km concentrations of substrates (counterscreen for miR-21 project) | Luciferin 4-monooxygenase (Photinus pyralis), P08659 | purified FLuc, Km substrates, luminescence inhibition | Potency, µM (series often up to 57.5 µM), inactives show at the highest dose activity change, negative = inhibition, actives largely listed as inhibitors | 360,000 tested, 6.9% active;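 note: plate controls were vehicle for no effect and reference inhibitor for full effect; nearly all actives have a fitted effect of over 55% in size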
Target sequence (P08659 whole entry, looked up): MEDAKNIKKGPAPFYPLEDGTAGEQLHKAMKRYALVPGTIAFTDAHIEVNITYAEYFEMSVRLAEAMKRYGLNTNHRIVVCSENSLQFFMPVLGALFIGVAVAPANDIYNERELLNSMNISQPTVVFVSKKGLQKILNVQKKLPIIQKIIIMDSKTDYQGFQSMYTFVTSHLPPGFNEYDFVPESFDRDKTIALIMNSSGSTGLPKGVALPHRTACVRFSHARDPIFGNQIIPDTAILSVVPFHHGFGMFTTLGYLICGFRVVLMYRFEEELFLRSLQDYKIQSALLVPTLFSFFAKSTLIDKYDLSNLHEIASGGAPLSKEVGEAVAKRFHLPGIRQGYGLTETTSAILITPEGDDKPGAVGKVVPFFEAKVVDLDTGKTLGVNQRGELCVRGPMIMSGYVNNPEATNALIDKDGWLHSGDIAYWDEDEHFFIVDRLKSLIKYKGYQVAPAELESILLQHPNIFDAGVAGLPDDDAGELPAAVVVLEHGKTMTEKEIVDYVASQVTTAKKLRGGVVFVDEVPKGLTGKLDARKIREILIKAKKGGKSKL
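Purified P. pyralis luciferase (10nM final) with 10uM D-luciferin and 10uM ATP (Km levels) in 50mM Tris acetate pH 7.5, 10mM Mg acetate, 0.01% Tween-20, 0.05% BSA; qHTS 6-point titration, ~60 µM downward; luminescence read.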
NPC1 promoter act: qHTS Assay for NPC1 Promoter Activators. Huh7 NPC1 promoter luciferase reporter, 24 h. Potency, µM (titrated, usually from 9.22 µM), for the others: top-dose activation, actives largely listed as activators. 320,000 tested, 2.4% active. AID 485313, 2010; note: % of control where 0% means no effect; nearly all actives have a fitted effect of over 60% in size
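Readout is luciferase luminescence, reflecting NPC1 promoter activation in stably transfected Huh7 cells after 24 h compound exposure at 37 °C in reduced-serum medium with 10% FBS.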
Active calls of the source: *; [ ] = another dose, or the depositor's remark. Calls come from the whole dose curve; as a rule, active = well fitted curve in the direction sought with a large enough effect; inconclusive = small, poorly fitted or top-dose-only effect, or another doubt; inactive = no such curve, though single readings can be large; an effect the other way counts as inactive or inconclusive. Potency is the fitted concentration of half-maximal effect.

CCOC(=O)c1ccc(N/C=C2/CCCC(C)C2=O)cc1 (stereo not drawn) was read as SMN2 splice up inconclusive, Rab9 promoter act 2.5µM*, ELG1 repair inh inconclusive, ELG1 genotox 4.1µM*, FLuc modulator 5.4µM* and NPC1 promoter act 3.2µM*.
`Cc1ccc2oc(C(=O)N(Cc3ccccc3F)C3CCS(=O)(=O)C3)c(C)c2c1` (stereo not drawn) gave SMN2 splice up -14% and FLuc modulator -13%.
For CCOc1ccc(NC(=O)c2ccc(-c3csc(C)n3)cc2)cc1 the results were Rab9 promoter act -5%, ELG1 repair inh inconclusive, ELG1 genotox -12%, FLuc modulator -3% and NPC1 promoter act 0%.
Screening COc1ccc2c(C(=O)c3ccc(C)cc3)n(Cc3ccc(C(N)=O)cc3)[n+]([O-])c2c1 returned Rab9 promoter act inconclusive, ELG1 repair inh inconclusive, ELG1 genotox inconclusive, FLuc modulator 13µM* and NPC1 promoter act inconclusive.
COc1cc2c(cc1OC)CN(CC(=O)Nc1ccccc1C(=O)NCc1ccccc1)CC2 was read as Rab9 promoter act 0%, ELG1 repair inh 23µM*, ELG1 genotox -5%, FLuc modulator 1% and NPC1 promoter act -1%.
Screening COc1ccc(CN2CCN(C(=O)CCC(=O)Nc3nnc(CC(C)C)s3)CC2)cc1F returned Rab9 promoter act -22%, ELG1 repair inh 5.8µM*, ELG1 genotox -2%, FLuc modulator -2% and NPC1 promoter act -8%.
`O=C1N/C(=N/S(=O)(=O)Cc2ccccc2)S/C1=C/c1ccc2c(c1)OCO2` gave Rab9 promoter act -5%, ELG1 repair inh 3%, ELG1 genotox -2%, FLuc modulator 27µM* and NPC1 promoter act -2%.
`O=C(NC(=S)Nc1ccccn1)c1cncc(Br)c1` gave SMN2 splice up -25%, Rab9 promoter act inconclusive, ELG1 repair inh inconclusive, ELG1 genotox 11%, FLuc modulator 15µM* and NPC1 promoter act inconclusive.
`COc1ccc(CCNC(=O)c2ccc3c(c2)CCN3S(=O)(=O)c2ccc(C)cc2)cc1` gave SMN2 splice up -12% and FLuc modulator -6%.
COC[C@H]1O[C@@H](c2c(OC)cc(OC)cc2OC)[C@H](OC)[C@@H](OC)[C@@H]1OC was read as SMN2 splice up 6%.
`C[C@H](NC(=O)/C(C#N)=C/c1ccc(O)c(O)c1)c1ccccc1` gave SMN2 splice up 15%, Rab9 promoter act -29%[46.1 µM] and NPC1 promoter act -11%[46.1 µM].
Cn1c(SCC(=O)N2CCOCC2)ncc(C(=O)Nc2ccc(F)cc2)c1=O was read as FLuc modulator -10%.
For CCOC(=O)C1CCCCN1S(=O)(=O)c1csc(C(N)=O)c1 (stereo not drawn) the results were FLuc modulator -7%.
CCc1ccc2oc(-c3cc(N)ccc3Cl)nc2c1 was read as SMN2 splice up inconclusive, Rab9 promoter act 2.5µM*, ELG1 repair inh inconclusive, ELG1 genotox 2.1µM*, FLuc modulator 0.24µM* and NPC1 promoter act 4µM*.
For CCCCNC(=O)CSc1nc2n[nH]c(C)c2c(=N)n1-c1ccccc1CC the results were FLuc modulator -1%.
`CC(=O)C(/C=N/c1cc(-c2ccc(C)cc2)nn1-c1ccccc1)=C(\C)O` gave SMN2 splice up inconclusive, Rab9 promoter act 4µM*, ELG1 repair inh inconclusive, ELG1 genotox inconclusive, FLuc modulator inconclusive and NPC1 promoter act 4µM*.
`COc1cc(OC)cc(C(=O)Nc2ccc3oc(-c4ccc(Cl)cc4)nc3c2)c1` gave SMN2 splice up -6% and FLuc modulator -1%.
